Laboratory results as given in PubChem BioAssay (NCATS).
Inconclusive results are not listed. Entries that show only a call come without a potency. Active and inactive are the calls of the source. Calls follow the shape of the dose curve; as a rule, active = well fitted curve in the direction sought with a large enough effect; inconclusive = small, poorly fitted or top-dose-only effect, or another doubt; inactive = no such curve, though single readings can be large; an effect the other way counts as inactive or inconclusive.

Legend:
[1] = NS1 protein of Zika virus - qHTS assay to identify small molecule inhibitors in human HEK 293 cells (AID 1347053); also: nearly all actives have a fitted effect of over 55% in size; also: potency is read from the fitted curve at half-maximal effect
How it was run: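 Following 20 h seeding, HEK 293 cells took compound, then 1 h later ZIKV MR766 (MOI = 0.5). Incubation ran 24 h at 37 C before TR-FRET detection of NS1; a drop in signal indicates inhibition.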

[2] = qHTS of pediatric cancer cell lines to identify multiple opportunities for drug repurposing: Primary screen for TC32 cells (AID 1347089); also: nearly all actives have a fitted effect of over 60% in size
How it was run: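 TC32 cells, 500-1,000/well in growth medium, compound-treated 48 h at 37 °C; viability from CellTiter-Glo luminescence. Primary screen: MIPE 11-point (0.78 nM–46 µM final), NPC 8-point (0.59 nM–46 µM final); confirmatory at 11-point dilutions.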

[3] = qHTS of pediatric cancer cell lines to identify multiple opportunities for drug repurposing: Primary screen for DAOY cells (AID 1347090); also: nearly all actives have a fitted effect of over 55% in size; also: potency is read from the fitted curve at half-maximal effect
How it was run: (§1)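 Cell viability, CellTiter-Glo luminescence; 500-1,000 cells/well, 8- or 11-point titration, 48 h compound exposure at 37 degrees C, 5% CO2. Controls: DMSO neutral, bortezomib 2.3 µM final as positive.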

[4] = qHTS of pediatric cancer cell lines to identify multiple opportunities for drug repurposing: Primary screen for SJ-GBM2 cells (AID 1347091); also: potency is read from the fitted curve at half-maximal effect
How it was run: as §1

Row | SMILES | Potency [1] | Potency [2] | Potency [3] | Potency [4]
1 | CC[C@@H](C)[C@H](NC(=O)[C@H](CC1CCCCC1)NC(=O)c1ccno1)C(=O)N1CCC2(CCc3ccccc32)CC1 | inactive | inactive | inactive | 
2 | COc1ccc([C@@H]2CC(=O)c3c(O)cc(O[C@@H]4O[C@H](CO[C@@H]5O[C@@H](C)[C@H](O)[C@@H](O)[C@@H]5O)[C@@H](O)[C@H](O)[C@@H]4O)cc3O2)cc1O | inactive | inactive | inactive | inactive
3 | O=C(O)[C@@H](c1ccc(OCc2ccc3ccccc3n2)cc1)C1CCCC1 | inactive | inactive | inactive | inactive
4 | CC(c1cc2ccccc2s1)N(O)C(N)=O (stereo not drawn) | inactive | inactive | inactive | inactive
5 | CC1(C)SCCN(S(=O)(=O)c2ccc(OCC#CCO)cc2)[C@@H]1C(=O)NO | inactive | inactive | inactive | inactive
6 | CNC(=O)c1ccc(C)c(-n2c(C)cc(OCc3ccc(F)cc3F)c(Br)c2=O)c1 | inactive | inactive | inactive | inactive
7 | OC[C@H](Cc1ccccc1)Nc1nc(Oc2ccc3c(c2)CCC3)nc2c1ncn2Cc1ccc(-c2ccccc2)cc1 | 4.18 µM (active) | inactive | 11.8 µM (active) | 
8 | O=C1CCCC2=C1C(c1[nH]ncc1Cl)N=C(Nc1nc3ccccc3o1)N2 (stereo not drawn) | inactive | inactive | inactive | inactive
9 | CCCn1c(=O)c2[nH]c(C34CC5CC3C[C@@H](C5)C4)nc2n(CCC)c1=O | inactive | inactive | inactive | 16.6 µM (active)
10 | Cn1cnc2c(F)c(Nc3ccc(Br)cc3Cl)c(C(=O)NOCCO)cc21 | inactive | inactive | 14.8 µM (active) | inactive
